Molecules are shown by their SMILES. Unmarked numbers belong to inactive results. Where a call stands in place of a potency, no number is given. Activity calls are given as the source filed them. The call rests on the fitted dose curve; in most records, active means well fitted curve in the direction sought with a large enough effect in the repeat runs; inconclusive means weak or mixed curves; inactive means flat fitted curve, though single readings scatter.

A short description of the test: qHTS assay to test for compound auto fluorescence at 590 nm (red) in HepG2 cell free culture (AID 720684). Conditions: cell-free medium autofluorescence, red 540/590 nm; series mostly up to 91.3 µM. The text has this:
U.S. Tox21 Program National Center for Advancing Translational Sciences [NCATS] NIH Chemical Genomics Center [NCGC] U.S. Environmental Protection Agency [EPA] National Institutes of Environmental Health Sciences [NIEHS] National Toxicology Program [NTP] U.S. Food and Drug Administration [FDA] Tox21 Assay Overview: Compound auto fluorescence often interferes with screening of the compound library against various biological targets and signaling pathways. Some of these compounds may have fluorophoric properties. Such properties may interfere with the assay outputs resulting in false positives and/or negatives. To decrease such complications and ensure the compound activities are relevant in terms of biological response, the Tox21 10K compound library was screened for auto fluorescence. From the fluorophores used as reporter signals in our screening assays, the auto fluorescence equivalencies of compounds against three fluorophores have been evaluated: Triamterene, Fluorescein and Rose Bengal sodium for blue, green and red fluorescence, respectively. The fluorescence intensities were measured using Excitation/Emission wavelengths at 405/460nm, 485/535nm and 540/590nm for blue, green and red labels, respectively. This assay includes the red fluorescence data.
Tox21 Assay Protocol Summary: 5 uL of culture medium (MEM containing 10% FBS) per well was dispensed into black wall/clear bottom 1536-well plates using a Multidrop Combi Dispenser (ThermoFisher Scientific, Waltham, MA). After 23 nL compound or DMSO vehicle was transferred into assay plate by a pintool work station (Kalypsys, San Diego, CA), fluorescence intensities in the assay plates were measured by an Envision (PerkinElmer, Shelton, CT) plate reader using three labels for measuring blue, green and red fluorescence at […] 460, 535 and 590nm respectively.
As to `CC(=O)NO`, the Potency result is “inactive”.

For the compound `O=P(O)(OCc1ccccc1)OCc1ccccc1`, the Potency entry was “inactive”.

For `c1cc(CCCc2ccncc2)ccn1`, the Potency entry was “inactive”.

`Brc1c2ccccc2c(Br)c2ccccc12`: the fluorescence, % of Rose Bengal is 0.241% [at 3.72 µM].

`CCN(CC)CCOC(=O)C(c1ccccc1)C1CCCCC1` (stereo not given): the Potency result is “inactive”.

In the case of `O=C(O)c1nc(Cl)c(Cl)c(Cl)c1Cl`, the Potency entry is “inactive”.

As for `CCCCC/C=C\C/C=C\CCCCCCCC(=O)NC(C)c1ccccc1` (stereo not given), the Potency result was “inactive”.

Regarding `CC(C)(C)OCC1CO1` (stereo not given), the Potency result is “inactive”.

Take `CCCCCCc1ccc(-c2ccc(C#N)cc2)cc1`: the Potency result is “inactive”.

As to `CN(C)c1ccc(/C=C/c2ccc([N+](=O)[O-])cc2)cc1`, the fluorescence, % of Rose Bengal was -0.037% [at 3.72 µM].

With `Nc1cccc([N+](=O)[O-])c1`, the Potency result was “inactive”.

As to `Cc1oc(-c2ccccc2)nc1CCOc1cccc2c1ccn2CCC(=O)O`, the Potency entry is “inactive”.

As to `CCOC(=O)Cc1cccc2ccccc12`, the Potency result was “inactive”.

For `CC(C)Nc1ccc(NC(C)C)c2c1C(=O)c1ccccc1C2=O`, the Potency entry is “inactive”.

On to `CN1CCC(=C2c3ccccc3Sc3ccccc32)CC1`, for which the Potency entry was “inactive”.

With `CCOC(=O)COC(=O)c1cc(Oc2ccc(C(F)(F)F)cc2Cl)ccc1[N+](=O)[O-]`, the Potency result was “inactive”.

For the compound `CCCNCC(O)COc1ccccc1C(=O)CCc1ccccc1` (stereo not given), the Potency entry was “inactive”.

As for `CCC(=O)O[C@]1(C(=O)CCl)[C@@H](C)C[C@H]2[C@@H]3CCC4=CC(=O)C=C[C@]4(C)[C@@]3(F)[C@@H](O)C[C@@]21C`, the Potency result was “inactive”.

For the compound `CCc1c(C(=O)NN2CCCCC2)nn(-c2ccc(Cl)cc2Cl)c1-c1ccc(Br)cc1`, the Potency result is “inactive”.

`CCN(CC)CCNC(=O)c1cc(Br)c(N)cc1OC`: the Potency entry is “inactive”.

As to `CCCn1cnc2c1c(=O)n(CCCCC(C)=O)c(=O)n2C`, the Potency result is “inactive”.

In the case of `Clc1ccc2c(c1)CCc1cccnc1C2=C1CCNCC1`, the Potency entry was “inactive”.

As to `COC(C)(C)CCO`, the Potency entry is “inactive”.

On to `O=C1CCCCCCCCCCCC(=O)OCCO1`, for which the Potency entry was “inactive”.

Turning to `O=C(O)c1ccc(-n2nc(-c3ccccc3O)nc2-c2ccccc2O)cc1`, the Potency result is “inactive”.

Consider `CCCCCCCCCCCCCCCCOS(=O)(=O)O`, for which the Potency result is “inactive”.

For `CC(C)(O)c1ccc(CNC(=O)c2cccnc2Oc2ccc(F)cc2)cc1`, the Potency result was “inactive”.

Turning to `CC(C)(COC(=O)c1ccccc1)COC(=O)c1ccccc1`, the Potency result was “inactive”.

Regarding `Cc1cccc(C)c1NC(=O)CN(CC(=O)O)CC(=O)O`, the Potency result was “inactive”.

As for `C[N+](C)(C)CCOC(=O)CCC(=O)OCC[N+](C)(C)C`, the Potency entry was “inactive”.

Regarding `CNCCCCOc1ccccc1Cc1ccccc1`, the Potency entry is “inactive”.

Take `CNC(=O)CN(CCN(CCN(CC(=O)[O-])CC(=O)NC)CC(=O)[O-])CC(=O)[O-].O.[Gd+3]`: the Potency entry was “inactive”.

Turning to `c1ccc(C(O[C@H]2CCCN(CCc3ccc4c(c3)OCO4)C2)c2ccccc2)cc1`, the Potency entry is “inactive”.

For the compound `CCCCCCCCCCO[C@@H]1O[C@H](CO)[C@@H](O)[C@H](O)[C@H]1O`, the Potency result is “inactive”.

Turning to `COc1cccc(N(C)C(=S)Oc2ccc3c(c2)CCCC3)n1`, the Potency result is “inactive”.

As for `C[C@H]1C[C@H]2[C@@H]3CCC4=CC(=O)C=C[C@]4(C)[C@@]3(Cl)[C@@H](O)C[C@]2(C)[C@@]1(O)C(=O)CO`, the Potency entry is “inactive”.

For `Nc1ccccc1S(=O)(=O)c1ccccc1`, the Potency entry was “inactive”.

As to `CCC(C)O` (stereo not given), the Potency entry was “inactive”.

Regarding `Cc1ccc(N=Nc2c(O)c(C(=O)O)cc3ccccc23)c(S(=O)(=O)O)c1`, the Potency result is “inactive”.

In the case of `C[N+]1(CC2COC(c3ccccc3)(C3CCCCC3)O2)CCCCC1` (stereo not given), the Potency result was “inactive”.

The values are drawn from PubChem BioAssay (Tox21).
